An excerpt weighted towards active compounds, which were near 2.2% of everything screened.
TWEAK-Fn14 inh: inhibitors of TWEAK-Fn14 signaling, primary screen, luciferase reporter cells, uHTS | TWEAK-stimulated Fn14 reporter cells, luciferase luminescence, 8 h | inhibition, % at 10 µM | 360,000 compounds, 2% hits | AID 1159606, 2016; in the data active = inhibition above about 50%
HSP90 inh: HSP90 inhibitors, primary screen, cell lysate, luminescence | 290,000 compounds, 0.91% hits | inhibition, % at 5.6 µM | Rabbit reticulocyte lysate, luciferase refolding luminescence, 3 h | Heat shock protein HSP 90 (rabbit reticulocyte lysate; luciferase refolding);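 active = inhibition above the screen-wide mean plus 3 SD, computed separately per campaign, cut at about 16% in these data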;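 also: inhibitors lower the luminescence because luciferase stays unfolded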
TROY NFkB inh: inhibitors of TROY-driven NF-kB signaling, primary screen, Q293 LMP1-TROYcd cells, NF-kB luciferase, uHTS. Q293 LMP1-TROYcd NF-kB luciferase reporter, 4 h. inhibition, % at 10 µM. 360,000 compounds, 0.98% hits. AID 1347056, 2019;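 active = compounds whose plate-normalised and pattern-corrected inhibition of the luciferase reporter signal at the single screening dose is 50% or more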
LGR2 antag: inhibitors of bursicon-induced LGR2 CRE-luciferase signal, primary screen, cell-based, HEK293, CRE-luciferase reporter, bursicon stimulation. Drosophila bursicon receptor LGR2 (rickets). inhibition, % at 9.99 µM. bursicon-stimulated, 4 h. AID 720647, 2013. 380,000 compounds, 0.35% hits;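 active = drop in luminescence signal, shown as inhibition above about 50% in the replicate tests, limit read from the data, passing the limit was not always enough; inconclusive = probably only some replicates passing the limit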;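 also: agonist challenge used bursicon conditioned medium at about half maximal strength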
Large screens that a line does not name were inactive; ! = a repeat was not active.

CCS(=O)(=O)Nc1ccc2c(c1)C(=O)N(C)[C@@H]1CC[C@@H](CC(=O)OC)O[C@H]1CO2	none (no result: TWEAK-Fn14 inh, HSP90 inh, TROY NFkB inh)
CCC(CC)C(=O)Nc1ccc(Sc2ccc([N+](=O)[O-])cc2)cc1	TROY NFkB inh 55
CCc1ccc2[nH]c(=O)c(CN(Cc3ccccc3)C(=O)Nc3ccccc3OC)cc2c1	TROY NFkB inh 55
CO[C@@H]1CN(C)C(=O)c2cc(NC(=O)c3cccc(F)c3)ccc2OC[C@@H](C)NC[C@H]1C	none (no result: TWEAK-Fn14 inh, HSP90 inh, TROY NFkB inh)
CC=Cc1ccc2n(c1=O)C[C@@H]1[C@@H](CO)[C@H](C(=O)NCc3cc(F)cc(F)c3)[C@H]2N1S(C)(=O)=O (mixture of isomers)	none (no result: TWEAK-Fn14 inh, HSP90 inh, TROY NFkB inh)
C[C@H](CO)N1C[C@H](C)[C@H](CN(C)C(=O)Nc2ccccc2)Oc2c(NS(=O)(=O)c3ccccc3)cccc2C1=O	none (no result: TWEAK-Fn14 inh, HSP90 inh, TROY NFkB inh)
CCN1[C@H](C(=O)Nc2nccs2)[C@@H](CO)[C@@H]2Cn3c(ccc(/C=C/c4ccccc4)c3=O)[C@@H]21	none (no result: TWEAK-Fn14 inh, HSP90 inh, TROY NFkB inh)
CO[C@@H]1CN(C)C(=O)c2ccc(NC(=O)C3CCCCC3)cc2OC[C@H](C)NC[C@@H]1C	none (no result: TWEAK-Fn14 inh, HSP90 inh, TROY NFkB inh)
C=C1C(=O)C23C(O)C1CCC2C12CCCC(C)(COC(C)=O)C1C(O)C3(O)OC2 (stereo not drawn)	TWEAK-Fn14 inh 101, TROY NFkB inh 77, LGR2 antag 98 (no result: HSP90 inh)
O=C1[C@H]2[C@@H](c3ccccc3)N[C@]3(CCCN(Cc4ccc(C(F)(F)F)cc4)C3=O)[C@H]2C(=O)N1Cc1ccccc1	none (no result: HSP90 inh)
Nn1c(-c2ccc(F)cc2)nc2ccccc2c1=O	none
COc1ccc(C2=NO[C@@H]3C(=O)N(c4ccc5c(c4)OCCO5)C(=O)[C@H]23)cc1OC	TWEAK-Fn14 inh 81, TROY NFkB inh 69 (no result: LGR2 antag)
CN1c2ccc(-c3cccc(F)c3)cc2[C@@H]2[C@@H](CCN2C(=O)c2ccc3c(c2)OCO3)[C@@H]1CO	none (no result: TWEAK-Fn14 inh, HSP90 inh, TROY NFkB inh)
CC[C@H]1CN2CCc3cc(OC)c(OC)cc3C2C[C@@H]1C[C@H]1NCCc2cc(OC)c(OC)cc21 (stereo partly drawn)	TWEAK-Fn14 inh 95, TROY NFkB inh 86, LGR2 antag 103 (no result: HSP90 inh)
Cc1ccc2nc(CSc3nc(C)ccc3C#N)[nH]c2c1	TWEAK-Fn14 inh 69.3, LGR2 antag 76.2
O=C1/C(=C/c2cccnc2)CCc2c1[nH]c1ccccc21	TWEAK-Fn14 inh 62.4
Cc1ccccc1C(=O)O/N=C(\N)c1ccc([N+](=O)[O-])cc1	none
O=C(O)CCc1ccc(-c2cccs2)n1NC(=O)c1ccco1	TWEAK-Fn14 inh 105
COc1ccc(NC(=O)N[C@@H]2CC[C@@H](CCNS(=O)(=O)c3cccc(Cl)c3)O[C@@H]2CO)cc1	none (no result: TWEAK-Fn14 inh, HSP90 inh, TROY NFkB inh)
Cc1cccc(NC(=O)CNC(=O)Cn2ncc(Cl)c(Cl)c2=O)c1C	TWEAK-Fn14 inh 100 (no result: HSP90 inh, LGR2 antag)
O=C(/C=C/c1cccs1)Nc1scc(-c2ccccc2)c1C(=O)O	TWEAK-Fn14 inh 60 (no result: LGR2 antag)
COC(=O)[C@H](Cc1ccccc1)NC(=O)N(C)Cc1ccccc1	none
O=[N+]([O-])c1c(NCCCO)cc(Sc2ccc(Cl)cc2)c2nonc12	TROY NFkB inh 79
O=C1/C(=C/c2ccc(O)c([N+](=O)[O-])c2)SC(=S)N1Cc1ccccc1	TWEAK-Fn14 inh 60
C/C=C/c1ccc2c(c1)O[C@@H](CN(C)C(=O)c1cnccn1)[C@H](C)CN([C@@H](C)CO)S2(=O)=O	none (no result: TWEAK-Fn14 inh, HSP90 inh, TROY NFkB inh)
Cc1ccc(-n2c(-c3cnccn3)n[nH]c2=S)c(Br)c1	none
CC(=O)OC1CCC2(C)C(CCC3C4CC=C(C(C)=O)C4(C)OC(=O)CC32)C1 (stereo not drawn)	TWEAK-Fn14 inh 102, LGR2 antag 107 (no result: HSP90 inh)
CCOc1ccc(-c2nc(CSCC(=O)NCc3ccco3)c(C)o2)cc1	TWEAK-Fn14 inh 65 (no result: LGR2 antag)
Cc1cc(O)c(-c2n[nH]c3c2C(c2cccc(O)c2)N(Cc2cccnc2)C3=O)cc1Cl (stereo not drawn)	TROY NFkB inh 63.0 (no result: LGR2 antag)
CCN(CC)c1ccc(C(=O)NNC(=O)CCl)cc1	none
O=C1c2ccccc2C2=Nc3ccccc3SC(c3cccc(F)c3)C12 (stereo not drawn)	TROY NFkB inh 71
O=C(NNc1nc2ccc(Cl)cc2s1)c1cc(-c2cccs2)nc2ccccc12	TWEAK-Fn14 inh 58 (no result: LGR2 antag)
O=C(Nc1cc(Cl)cc(Cl)c1)c1cccc(OC(F)F)c1	TWEAK-Fn14 inh 59.5
O=C(Cc1ccccc1)NC(Nc1cccc2ccccc12)C(Cl)(Cl)Cl (stereo not drawn)	TROY NFkB inh 56 (no result: LGR2 antag)
CCCCN(C)CCCNC(=O)c1cn(CC)c2ccc(S(=O)(=O)N3CCc4ccccc4C3)cc2c1=O	none
CCCN1C(=O)c2[nH]nc(-c3cc(Cl)c(C)cc3O)c2C1c1ccc(O)c(OC)c1 (stereo not drawn)	none
CCCCCCCCCCCCCCCC[n+]1ccccc1	TWEAK-Fn14 inh 77!, TROY NFkB inh 52!, LGR2 antag 61! (no result: HSP90 inh)
O=C(Cc1ccncc1)Nc1ccc2c(c1)[C@H]1C[C@@H](CC(=O)N3CCc4ccccc4C3)O[C@H](CO)[C@H]1O2	none (no result: TWEAK-Fn14 inh, HSP90 inh, TROY NFkB inh)

Screening data (PubChem)
